In general, inhibition refers to the relative decrease from the control value, in per cent.

7 molecules from ChEMBL document CHEMBL1961873, “Compounds: GSK PKIS; Assays: Nanosyn kinase panel” (2012) can be followed below.

The subject of experiment [1] is Proto-oncogene tyrosine-protein kinase receptor Ret (Homo sapiens), P07949 [Y791F]. The settings on record: at 1 µM.
Experiment [2] has as its target Macrophage-stimulating protein receptor (Homo sapiens) (UniProt Q04912). The settings on record: at 0.1 µM.
For experiment [3] the target is unchanged. Conditions: at 1 µM.
Experiment [4] has as its target Proto-oncogene tyrosine-protein kinase ROS (Homo sapiens) (UniProt P08922). Conditions: at 0.1 µM.
For experiment [5] the target is unchanged. Conditions: at 1 µM.
The target of experiment [6] is Proto-oncogene tyrosine-protein kinase Src (Homo sapiens) (UniProt P12931). The settings on record: at 0.1 µM.
The target is the same in experiment [7]. The settings on record: at 1 µM.
The target in experiment [8] is Tyrosine-protein kinase Srms (Homo sapiens) (UniProt Q9H3Y6). Conditions: at 0.1 µM.
Experiment [9] has the same target. The settings on record: at 1 µM.
The target of experiment [10] is Tyrosine-protein kinase SYK (Homo sapiens) (UniProt P43405). The settings on record: at 0.1 µM.
The target is the same in experiment [11]. Conditions: at 1 µM.
The target of experiment [12] is T1, Tyrosine-protein kinase Tec (Homo sapiens) (UniProt P42680).
T1 sequence (whole entry): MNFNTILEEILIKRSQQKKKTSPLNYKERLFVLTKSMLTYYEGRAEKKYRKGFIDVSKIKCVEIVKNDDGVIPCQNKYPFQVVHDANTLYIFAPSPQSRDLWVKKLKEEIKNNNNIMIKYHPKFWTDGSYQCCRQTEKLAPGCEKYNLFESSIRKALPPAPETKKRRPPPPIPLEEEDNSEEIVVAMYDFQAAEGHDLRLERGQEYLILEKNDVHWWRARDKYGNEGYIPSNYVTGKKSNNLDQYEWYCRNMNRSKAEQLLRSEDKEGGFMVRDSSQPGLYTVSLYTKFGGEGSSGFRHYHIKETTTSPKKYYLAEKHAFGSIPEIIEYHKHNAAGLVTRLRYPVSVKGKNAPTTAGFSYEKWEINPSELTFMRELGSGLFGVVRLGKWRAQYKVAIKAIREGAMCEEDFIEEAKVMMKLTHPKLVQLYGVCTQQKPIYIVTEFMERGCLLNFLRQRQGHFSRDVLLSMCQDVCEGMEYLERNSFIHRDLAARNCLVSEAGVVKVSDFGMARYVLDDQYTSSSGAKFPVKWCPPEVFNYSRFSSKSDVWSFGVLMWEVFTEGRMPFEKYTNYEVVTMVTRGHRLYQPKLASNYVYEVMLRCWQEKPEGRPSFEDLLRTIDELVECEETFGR
Conditions: at 0.1 µM.

The target in experiment [13] is T1, Tyrosine-protein kinase Tec (Homo sapiens). Conditions: at 1 µM.
Experiment [14] has as its target Angiopoietin-1 receptor (Homo sapiens) (UniProt Q02763). The settings on record: at 0.1 µM.
Experiment [15] shares this target. The settings on record: at 1 µM.
Experiment [16] addresses T2, Non-receptor tyrosine-protein kinase TNK1 (Homo sapiens) (UniProt Q13470).
T2 sequence (whole entry): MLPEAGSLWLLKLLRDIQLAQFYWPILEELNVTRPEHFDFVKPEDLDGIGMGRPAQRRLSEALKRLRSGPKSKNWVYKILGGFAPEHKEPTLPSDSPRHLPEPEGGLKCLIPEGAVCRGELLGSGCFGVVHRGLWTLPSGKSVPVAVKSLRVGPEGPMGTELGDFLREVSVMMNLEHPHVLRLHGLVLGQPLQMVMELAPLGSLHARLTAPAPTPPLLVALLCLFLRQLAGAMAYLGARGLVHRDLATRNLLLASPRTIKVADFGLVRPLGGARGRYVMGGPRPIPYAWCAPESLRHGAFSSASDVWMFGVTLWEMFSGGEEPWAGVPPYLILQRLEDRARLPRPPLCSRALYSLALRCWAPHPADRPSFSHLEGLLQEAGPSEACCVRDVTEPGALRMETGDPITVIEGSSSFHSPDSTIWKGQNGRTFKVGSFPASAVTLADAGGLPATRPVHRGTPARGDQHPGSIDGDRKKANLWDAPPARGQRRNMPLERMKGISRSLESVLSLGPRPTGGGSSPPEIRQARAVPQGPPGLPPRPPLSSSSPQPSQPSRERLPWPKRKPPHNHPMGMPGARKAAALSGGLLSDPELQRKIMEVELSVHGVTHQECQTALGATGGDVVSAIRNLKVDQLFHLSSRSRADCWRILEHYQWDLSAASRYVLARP
The settings on record: at 0.1 µM.

Experiment [17] deals with T2, Non-receptor tyrosine-protein kinase TNK1 (Homo sapiens). The settings on record: at 1 µM.
For experiment [18], the target named is Activated CDC42 kinase 1 (Homo sapiens) (UniProt Q07912). Conditions: at 0.1 µM.
For experiment [19] the target is unchanged. The settings on record: at 1 µM.
Experiment [20] deals with High affinity nerve growth factor receptor (Homo sapiens) (UniProt P04629). The settings on record: at 0.1 µM.
Sequence of High affinity nerve growth factor receptor (Homo sapiens) (P04629 33-796 limits assumed): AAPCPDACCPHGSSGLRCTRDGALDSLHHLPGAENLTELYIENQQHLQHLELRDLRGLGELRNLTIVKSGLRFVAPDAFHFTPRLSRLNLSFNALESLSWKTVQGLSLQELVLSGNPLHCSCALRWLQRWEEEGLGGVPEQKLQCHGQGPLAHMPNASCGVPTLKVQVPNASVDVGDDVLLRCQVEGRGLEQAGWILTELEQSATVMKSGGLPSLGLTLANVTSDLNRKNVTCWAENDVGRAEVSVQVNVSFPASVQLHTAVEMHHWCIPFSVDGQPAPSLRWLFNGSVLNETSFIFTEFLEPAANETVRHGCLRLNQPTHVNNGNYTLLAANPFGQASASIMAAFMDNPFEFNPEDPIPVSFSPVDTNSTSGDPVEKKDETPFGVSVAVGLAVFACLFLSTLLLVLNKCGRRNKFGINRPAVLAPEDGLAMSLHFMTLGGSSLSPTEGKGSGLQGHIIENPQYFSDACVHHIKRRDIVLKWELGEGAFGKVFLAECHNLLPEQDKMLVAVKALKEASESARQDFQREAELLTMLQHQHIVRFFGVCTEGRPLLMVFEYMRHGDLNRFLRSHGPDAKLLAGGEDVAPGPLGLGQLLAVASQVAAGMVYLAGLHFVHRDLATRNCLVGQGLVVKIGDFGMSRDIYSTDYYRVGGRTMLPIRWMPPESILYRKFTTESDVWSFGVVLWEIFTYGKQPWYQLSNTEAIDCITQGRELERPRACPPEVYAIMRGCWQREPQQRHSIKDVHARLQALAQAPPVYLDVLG

Sequence of Tyrosine-protein kinase Srms (Homo sapiens) (Q9H3Y6 whole entry): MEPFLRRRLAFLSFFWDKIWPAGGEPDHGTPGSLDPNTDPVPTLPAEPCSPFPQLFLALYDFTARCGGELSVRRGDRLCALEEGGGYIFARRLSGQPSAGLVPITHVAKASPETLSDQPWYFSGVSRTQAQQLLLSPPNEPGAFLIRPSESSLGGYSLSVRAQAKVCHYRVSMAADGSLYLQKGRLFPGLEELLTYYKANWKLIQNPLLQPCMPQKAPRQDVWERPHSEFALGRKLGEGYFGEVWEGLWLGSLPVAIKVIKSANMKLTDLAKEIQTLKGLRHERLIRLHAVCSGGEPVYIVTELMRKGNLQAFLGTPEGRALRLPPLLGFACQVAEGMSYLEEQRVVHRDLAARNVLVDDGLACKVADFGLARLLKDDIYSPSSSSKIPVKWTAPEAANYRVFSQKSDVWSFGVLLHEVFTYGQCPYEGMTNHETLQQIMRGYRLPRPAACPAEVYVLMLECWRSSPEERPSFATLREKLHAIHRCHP
Sequence of Activated CDC42 kinase 1 (Homo sapiens) (Q07912 whole entry, looked up): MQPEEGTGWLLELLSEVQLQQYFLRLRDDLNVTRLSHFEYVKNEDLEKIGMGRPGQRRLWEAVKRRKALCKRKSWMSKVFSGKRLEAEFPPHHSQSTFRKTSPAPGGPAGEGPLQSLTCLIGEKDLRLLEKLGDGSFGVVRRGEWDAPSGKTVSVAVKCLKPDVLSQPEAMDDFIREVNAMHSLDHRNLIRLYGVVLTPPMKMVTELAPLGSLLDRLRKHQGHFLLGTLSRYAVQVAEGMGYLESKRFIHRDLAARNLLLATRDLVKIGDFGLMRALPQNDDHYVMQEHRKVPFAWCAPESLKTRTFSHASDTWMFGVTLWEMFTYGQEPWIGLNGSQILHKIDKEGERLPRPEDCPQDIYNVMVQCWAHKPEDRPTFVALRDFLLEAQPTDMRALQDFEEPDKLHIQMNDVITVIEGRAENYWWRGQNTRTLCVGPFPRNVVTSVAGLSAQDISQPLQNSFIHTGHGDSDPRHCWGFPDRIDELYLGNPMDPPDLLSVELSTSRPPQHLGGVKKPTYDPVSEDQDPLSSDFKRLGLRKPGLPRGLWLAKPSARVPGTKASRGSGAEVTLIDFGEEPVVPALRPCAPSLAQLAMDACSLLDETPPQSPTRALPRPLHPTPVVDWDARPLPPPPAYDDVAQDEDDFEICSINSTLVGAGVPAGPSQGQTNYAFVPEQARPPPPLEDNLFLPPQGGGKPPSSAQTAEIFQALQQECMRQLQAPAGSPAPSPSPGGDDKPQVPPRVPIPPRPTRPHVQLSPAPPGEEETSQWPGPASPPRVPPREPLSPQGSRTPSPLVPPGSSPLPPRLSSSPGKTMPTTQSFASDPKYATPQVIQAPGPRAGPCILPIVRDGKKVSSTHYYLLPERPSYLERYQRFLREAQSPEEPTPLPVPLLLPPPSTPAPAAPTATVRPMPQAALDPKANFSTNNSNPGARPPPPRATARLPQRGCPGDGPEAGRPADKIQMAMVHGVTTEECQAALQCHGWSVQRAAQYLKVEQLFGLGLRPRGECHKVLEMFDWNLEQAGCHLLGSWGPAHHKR
Sequence of Proto-oncogene tyrosine-protein kinase Src (Homo sapiens) (P12931 2-536 limits assumed): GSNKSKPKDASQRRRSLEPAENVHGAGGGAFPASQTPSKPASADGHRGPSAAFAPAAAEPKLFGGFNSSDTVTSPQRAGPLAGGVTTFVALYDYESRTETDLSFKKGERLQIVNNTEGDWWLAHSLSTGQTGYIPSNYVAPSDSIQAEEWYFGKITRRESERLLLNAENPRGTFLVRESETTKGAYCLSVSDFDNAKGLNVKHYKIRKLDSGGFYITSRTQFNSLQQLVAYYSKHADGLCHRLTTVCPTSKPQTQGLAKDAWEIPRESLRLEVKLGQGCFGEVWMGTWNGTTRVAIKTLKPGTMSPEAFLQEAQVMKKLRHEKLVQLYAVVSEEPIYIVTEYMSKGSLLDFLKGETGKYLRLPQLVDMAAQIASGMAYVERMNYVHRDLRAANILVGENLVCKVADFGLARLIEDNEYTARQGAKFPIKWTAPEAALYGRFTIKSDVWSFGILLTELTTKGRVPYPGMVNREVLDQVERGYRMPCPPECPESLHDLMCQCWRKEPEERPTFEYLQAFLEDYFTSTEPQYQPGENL
Sequence of Macrophage-stimulating protein receptor (Homo sapiens) (Q04912 25-304 limits assumed): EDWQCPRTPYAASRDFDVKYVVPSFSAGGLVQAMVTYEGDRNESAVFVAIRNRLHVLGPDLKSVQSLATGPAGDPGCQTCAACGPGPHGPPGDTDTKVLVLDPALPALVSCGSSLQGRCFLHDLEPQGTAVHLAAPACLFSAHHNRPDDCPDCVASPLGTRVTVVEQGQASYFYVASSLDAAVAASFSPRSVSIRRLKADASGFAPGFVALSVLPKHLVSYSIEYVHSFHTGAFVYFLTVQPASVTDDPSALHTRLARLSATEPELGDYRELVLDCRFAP
Sequence of Macrophage-stimulating protein receptor (Homo sapiens) (Q04912 310-1400 limits assumed): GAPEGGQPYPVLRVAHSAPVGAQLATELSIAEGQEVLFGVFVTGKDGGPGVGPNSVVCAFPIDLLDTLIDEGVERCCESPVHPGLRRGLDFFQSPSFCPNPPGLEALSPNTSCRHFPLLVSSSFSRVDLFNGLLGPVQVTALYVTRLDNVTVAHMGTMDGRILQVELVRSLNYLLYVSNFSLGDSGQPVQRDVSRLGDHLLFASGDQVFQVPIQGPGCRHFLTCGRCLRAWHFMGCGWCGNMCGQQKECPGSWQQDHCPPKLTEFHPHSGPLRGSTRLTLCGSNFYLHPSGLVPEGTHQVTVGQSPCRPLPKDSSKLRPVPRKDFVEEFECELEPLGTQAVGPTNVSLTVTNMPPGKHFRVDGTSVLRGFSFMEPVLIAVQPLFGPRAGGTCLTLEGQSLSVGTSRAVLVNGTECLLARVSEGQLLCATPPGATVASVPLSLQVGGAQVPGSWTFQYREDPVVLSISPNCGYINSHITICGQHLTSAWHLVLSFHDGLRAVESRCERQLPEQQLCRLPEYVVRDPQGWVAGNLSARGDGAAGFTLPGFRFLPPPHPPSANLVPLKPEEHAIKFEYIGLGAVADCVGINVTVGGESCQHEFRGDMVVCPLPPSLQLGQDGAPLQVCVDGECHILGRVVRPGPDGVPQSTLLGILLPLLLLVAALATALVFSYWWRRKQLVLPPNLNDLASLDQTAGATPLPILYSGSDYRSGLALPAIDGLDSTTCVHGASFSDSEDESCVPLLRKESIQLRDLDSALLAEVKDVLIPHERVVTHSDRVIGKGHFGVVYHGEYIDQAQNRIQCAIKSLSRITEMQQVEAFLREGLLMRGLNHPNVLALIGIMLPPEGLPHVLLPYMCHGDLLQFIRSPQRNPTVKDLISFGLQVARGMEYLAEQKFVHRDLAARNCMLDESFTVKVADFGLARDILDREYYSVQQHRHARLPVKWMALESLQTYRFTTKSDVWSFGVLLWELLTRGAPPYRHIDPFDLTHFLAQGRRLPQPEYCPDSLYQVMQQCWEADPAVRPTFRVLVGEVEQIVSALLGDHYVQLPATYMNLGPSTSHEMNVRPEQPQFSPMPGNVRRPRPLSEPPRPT

Consider `CNC(=O)c1ncccc1Nc1nc(Nc2cc3c(cc2OC)CCCN3C(=O)CN(C)C)nc2[nH]ccc12`, for which the inhibition was 27.1% in experiment [1]; -2.25% in [2]; 6.45% in experiment [3]; 83.4% in experiment [4]; 87.7% in experiment [5]; 0.68% in experiment [6]. Moreover, the inhibition in [7] is 8.9%; in experiment [8], 0.09%; in experiment [9], -0.71%; in experiment [10] it was -1.3%; in experiment [11] it was 1.95%; in experiment [12], 5.55%. The inhibition in experiment [13] is 7.76%; in experiment [14], 1.81%; in experiment [15], -0.04%; in experiment [16], 50%; in experiment [17] it was 73%; in experiment [18] it was 2.4%. Besides, the inhibition in experiment [19] was determined as 10.8%; in experiment [20] it was 5.07%.

Regarding `CCCNc1cccc(-n2ncc3c(N/N=C/c4ccncc4)ncnc32)c1`, the inhibition in experiment [1] was 65.2%; in experiment [2], 11.7%; in [3] it was 57.9%; in experiment [4] it was 6.09%; in experiment [5] it was 33.4%; in experiment [6] it was 19.5%. Also, the inhibition in [7] is 81.8%; in experiment [8], 4.26%; in experiment [9], 7.86%; in experiment [10], 3.8%; in experiment [11] it was -2.86%; in [12], 2.52%. In addition, the inhibition was determined as 7.76% in experiment [13]; 8.93% in [14]; 36.2% in experiment [15]; 9.78% in experiment [16]; 48% in [17]; 0.38% in experiment [18]. The inhibition in experiment [19] was 3.51%; in experiment [20], -0.62%.

As for `CCN1CCC(C(=O)Nc2n[nH]c3nnc(-c4cccc(F)c4F)cc23)CC1`, the inhibition in experiment [1] was 3.53%; in [2] it was 0.53%; in experiment [3] it was 0.25%; in experiment [4], -1.03%; in experiment [5], 3.74%; in experiment [6], -1.14%. Besides, the inhibition is -2.38% in [7]; 1.44% in experiment [8]; 2.12% in [9]; 0.98% in experiment [10]; 0.2% in [11]; -1.63% in experiment [12]. The inhibition in [13] is 0.37%; in experiment [14], 1.84%; in [15], 2.91%; in experiment [16], 1.54%; in experiment [17] it was 0.05%; in experiment [18], -0.13%. Besides, the inhibition in experiment [19] turned out to be 0.07%; in experiment [20], 1.95%.

`COc1ccc(Nc2ncc(-c3ccccc3)o2)cc1OC`: the inhibition in experiment [1] is 27.2%; in experiment [2], -0.4%; in experiment [3], 5.46%; in experiment [4] it was 7.2%; in experiment [5], 24.5%; in experiment [6], 12.2%. In addition, the inhibition in experiment [7] worked out at 54%; in [8] it was 0.67%; in experiment [9], 2.69%; in experiment [10], 4.52%; in experiment [11], 0.42%; in [12] it was 2.91%. For the same molecule, the inhibition in experiment [13] is 9.41%; in experiment [14], 2.1%; in experiment [15], 8.87%; in [16], 5.16%; in experiment [17], 26.8%; in experiment [18] it was -0.28%. In addition, the figures for the inhibition in experiment [19] and in experiment [20] were 2.05% and -1.61%, respectively.

For `NC(=O)c1ccc2c(-c3ccnc(NCCCO)n3)c(-c3ccc(F)cc3)nn2c1`, the inhibition in experiment [1] amounted to 19.4%; in experiment [2], 2.03%; in experiment [3], 9.13%; in experiment [4], 8.51%; in experiment [5], 10.6%; in experiment [6], 0.24%. For the same molecule, the inhibition in experiment [7] is 12.9%; in [8], 15%; in experiment [9], 4.79%; in experiment [10] it was -5.36%; in experiment [11], -0.6%; in experiment [12], 5.81%. Also, the inhibition in experiment [13] stood at 16.1%; in [14], 5.27%; in experiment [15] it was 6.83%; in experiment [16] it was 4.67%; in experiment [17], 2.83%; in experiment [18] it was 0.88%. Moreover, the inhibition in experiment [19] amounted to 5%; in [20], 3.75%.

On to `COc1cc(N2CCN(C(C)C)CC2)ccc1Nc1nc(Nc2cccc3ncccc23)c2cc[nH]c2n1`, for which the inhibition was 14.2% in [1]; -0.12% in experiment [2]; 1.56% in experiment [3]; 7.82% in experiment [4]; 45.3% in experiment [5]; 2% in experiment [6]. The inhibition in [7] was 0.42%; in experiment [8], 0.04%; in experiment [9], 0.63%; in experiment [10] it was -1.08%; in experiment [11], -0.52%; in [12] it was 0.93%. For the same molecule, the inhibition in experiment [13] is -0.14%; in experiment [14], 3.15%; in experiment [15] it was 7.32%; in [16], 0.11%; in [17] it was 22.3%; in [18] it was 1.12%. Further, the inhibition was 13.2% in experiment [19] and 1.86% in experiment [20].

For `O=C(O[C@H]1CN[C@H](C#Cc2cc3ncnc(Nc4ccc(OCc5cccc(F)c5)c(Cl)c4)c3s2)C1)N1CCOCC1`, the inhibition is 7.29% in experiment [1]; 1.25% in experiment [2]; 12.9% in experiment [3]; 6.55% in experiment [4]; 8.8% in [5]; -0.25% in experiment [6]. Besides, the inhibition in experiment [7] is 11.3%; in experiment [8] it was -2.71%; in experiment [9] it was -2.76%; in experiment [10], -7%; in experiment [11], -2.54%; in experiment [12] it was 5.08%. Also, the inhibition is 4.41% in experiment [13]; 2.8% in [14]; 7.75% in experiment [15]; 4.45% in [16]; 21.9% in [17]; 2.09% in [18]. Besides, the inhibition in [19] was 2.88%; in [20] it was 1.47%.
